# This is one part of a sample in which the strongest signals are shown more often than they occur.
# B1: CLEC-6 (Homo sapiens), Q8WXI8 (protein)
# chain: MGLEKPQSKLEGGMHPQLIPSVIAVVFILLLSVCFIASCLVTHHNFSRCKRGTGVHKLEHHAKLKCIKEKSELKSAEGSTWNCCPIDWRAFQSNCYFPLTDNKTWAESERNCSGMGAHLMTISTEAEQNFIIQFLDRRLSYFLGLRDENAKGQWRWVDQTPFNPRRVFWHKNEPDNSQGENCVVLVYNQDKWAWNDVPCNFEASRICKIPGTTLN
# B2: MAL (Maackia amurensis) (protein)
# chain: SDELSFTINNFMPNQGDLLFQGVATVSPTGVLQLTSEENGQPLEYSVGRVLYTAPVRIWDSTTGAVASFSTSFTFVVKAARGASDGLAFFLAPPDSQIPSGSVSKYLGLFNNSNSDSSNQIVAVEFDTYFGHSYDPWDPNYRHIGIDVNGIESIKTVQWDWINGGVAFATITYLAPNKTLIASLVYPSNQTSFIVAASVDLKEILPEWVRVGFSAATGAPKAVETHDVRSWSFTSTLEANSPADVDN
# B3: chitinase 3-like protein 2 (Homo sapiens) (protein)
# chain: YKLVCYFTQWSQDRQEPGKFTPENIDPFLCSHLIYSFASIENNKVIIKDKSEVMLYQTINSLKTKNPKLKILLSIGGYLFGSKGFHPMVDSSTSRLEFINSIILFLRNHNFDGLDVSWIYPDQKENTHFTVLIHELAEAFQKDFTKSTKERLLLTAGVSAGRQMIDNSYQVEKLAKDLDFINLLSFDFHGSWEKPLITGHNSPLSKGWQDRGPSSYYNVEYAVGYWIHKGMPSEKVVMGIPTYGHSFTLASAETTVGAPASGPGAAGPITESSGFLAYYEICQFLKGAKITRLQDQQVPYAVKGNQWVGYDDVKSMETKVQFLKNLNLGGAMIWSIDMDDFTGKSCNQGPYPLVQAVKRSLGSL
# Experiments:
# Assay in all cases: glycan array binding signal (z-score within array); higher = stronger binding
# Conditions in all cases: glycan notation: IUPAC condensed, linker removed
# [1] = biological target: Fuc(a1-2)Gal(b1-3)GalNAc(b1-3)Gal
# Method in brief: (§1)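 Negative Z-scores can be read as non-binding. The Z-score is calculated within each array and then averaged across arrays of one protein sequence at different concentrations or buffers and across linkers. Arrays, 3228 in all, were curated from the Consortium for Functional Glycomics database and kept only where the protein sequence was available.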
# [2] = biological target: Fuc(a1-2)Gal(b1-4)GlcNAc(b1-3)Gal(b1-4)GlcNAc
# Method in brief: as §1
# [3] = biological target: Fuc(a1-2)Gal(b1-4)GlcNAc(b1-3)Gal(b1-4)GlcNAc(b1-3)Gal(b1-4)GlcNAc
# Method in brief: as §1
# [4] = biological target: Fuc(a1-2)Gal(b1-4)[Fuc(a1-3)]GlcNAc(b1-3)Gal(b1-4)[Fuc(a1-3)]GlcNAc(b1-3)Gal(b1-4)[Fuc(a1-3)]GlcNAc
# Method in brief: as §1
# [5] = biological target: Fuc(a1-2)[Gal(a1-3)]Gal(b1-4)Glc
# Method in brief: as §1
# [6] = biological target: Fuc(a1-2)[Gal(a1-3)]Gal(b1-4)[Fuc(a1-3)]GlcNAc
# Method in brief: as §1
# [7] = biological target: Fuc(a1-2)[GalNAc(a1-3)]Gal(b1-4)GlcNAc
# Method in brief: as §1
# [8] = biological target: Fuc(a1-2)[GalNAc(a1-3)]Gal(b1-4)[Fuc(a1-3)]GlcNAc
# Method in brief: as §1
# [9] = biological target: Gal(b1-2)Gal
# Method in brief: as §1
# [10] = biological target: Gal(b1-3)GalNAc(b1-4)Gal(b1-4)Glc
# Method in brief: as §1
# [11] = biological target: Gal(b1-4)Glc6S
# Method in brief: as §1
# [12] = biological target: Gal3S6S(b1-4)GlcNAc6S
# Method in brief: as §1
# [13] = biological target: Gal6S(b1-4)GlcNAc
# Method in brief: as §1
# [14] = biological target: GlcNAc(b1-3)Gal(b1-4)GlcNAc
# Method in brief: as §1
# [15] = biological target: GlcNAc(b1-4)[GlcNAc(b1-6)]GalNAc
# Method in brief: as §1
# [16] = biological target: Man(a1-2)Man(a1-2)Man(a1-3)Man
# Method in brief: as §1
# [17] = biological target: Neu5Ac(a2-3)Gal(b1-3)GalNAc(b1-3)Gal(a1-4)Gal(b1-4)Glc
# Method in brief: as §1
# [18] = biological target: Neu5Ac(a2-3)Gal(b1-3)GalNAc6S
# Method in brief: as §1
# [19] = biological target: Neu5Ac(a2-3)GalNAc(b1-4)GlcNAc
# Method in brief: as §1
# [20] = biological target: Neu5Ac(a2-6)Gal(b1-4)GlcNAc
# Method in brief: as §1
# [21] = biological target: Neu5Ac(a2-6)Gal(b1-4)GlcNAc(b1-3)Gal(b1-4)[Fuc(a1-3)]GlcNAc(b1-3)Gal(b1-4)[Fuc(a1-3)]GlcNAc
# Method in brief: as §1
# [22] = biological target: Neu5Ac9Ac(a2-6)Gal(b1-4)GlcNAc
# Method in brief: as §1
# [23] = biological target: Fuc(a1-2)Gal(b1-4)[Fuc(a1-3)]GlcNAc
# Method in brief: as §1
# [24] = biological target: Gal(b1-3)[Fuc(a1-4)]GlcNAc(b1-3)Gal(b1-4)GlcNAc
# Method in brief: as §1
# [25] = biological target: Gal(b1-3)[Fuc(a1-4)]GlcNAc(b1-3)Gal(b1-4)[Fuc(a1-3)]GlcNAc
# Method in brief: as §1
# [26] = biological target: Gal3S(b1-4)Glc
# Method in brief: as §1
# [27] = biological target: Gal3S(b1-4)Glc6S
# Method in brief: as §1
# [28] = biological target: Gal3S(b1-4)GlcNAc
# Method in brief: as §1
# [29] = biological target: Gal3S(b1-4)GlcNAc6S
# Method in brief: as §1
# [30] = biological target: Gal3S6S(b1-4)GlcNAc
# Method in brief: as §1
# [31] = biological target: GlcNAc(a1-3)Gal(b1-4)GlcNAc
# Method in brief: as §1
# [32] = biological target: GlcNAc(b1-3)[GlcNAc(b1-6)]GalNAc
# Method in brief: as §1
# [33] = biological target: Man(a1-2)Man(a1-3)[Man(a1-2)Man(a1-6)]Man(a1-6)[Man(a1-3)[Man(a1-6)]Man(a1-6)]Man(b1-4)GlcNAc(b1-4)GlcNAc
# Method in brief: as §1
# [34] = biological target: Neu5Ac(a2-3)GalNAc
# Method in brief: as §1
# [35] = biological target: Neu5Ac(a2-3)[GalNAc(b1-4)]Gal(b1-4)Glc
# Method in brief: as §1
# [36] = biological target: Neu5Ac(a2-6)Gal(b1-4)Glc
# Method in brief: as §1
# [37] = biological target: Neu5Gc(a2-3)Gal(b1-4)[Fuc(a1-3)]GlcNAc
# Method in brief: as §1
# [38] = biological target: Fuc(a1-2)Gal(b1-4)[Fuc(a1-3)]GalNAc(b1-3)Gal(b1-4)[Fuc(a1-3)]GlcNAc
# Method in brief: as §1
# [39] = biological target: Fuc(a1-3)[GalNAc(b1-4)]Gal(b1-4)GlcNAc
# Method in brief: as §1
# [40] = biological target: Gal(b1-3)[GlcNAc(b1-6)]GlcNAc
# Method in brief: as §1
# [41] = biological target: Gal(b1-4)GlcNAc(b1-3)Gal(b1-4)[Fuc(a1-3)]GlcNAc(b1-3)Gal(b1-4)[Fuc(a1-3)]GlcNAc
# Method in brief: as §1
# [42] = biological target: GalNAc(b1-4)GlcNAc
# Method in brief: as §1
# [43] = biological target: GlcNAc(b1-3)Gal(b1-3)GalNAc
# Method in brief: as §1
# [44] = biological target: GlcNAc(b1-4)GlcNAc(b1-4)GlcNAc(b1-4)GlcNAc(b1-4)GlcNAc
# Method in brief: as §1
# [45] = biological target: GlcNAc(b1-4)GlcNAc(b1-4)GlcNAc(b1-4)GlcNAc(b1-4)GlcNAc(b1-4)GlcNAc
# Method in brief: as §1
# [46] = biological target: Neu5Ac(a2-3)Gal(b1-3)[Neu5Ac(a2-3)Gal(b1-4)]GlcNAc
# Method in brief: as §1
# [47] = biological target: Neu5Ac(a2-3)Gal(b1-4)Glc
# Method in brief: as §1
# [48] = biological target: Neu5Ac(a2-3)Gal(b1-4)GlcNAc(b1-3)Gal(b1-4)GlcNAc
# Method in brief: as §1
# [49] = biological target: Neu5Ac(a2-3)Gal(b1-4)GlcNAc(b1-3)Gal(b1-4)GlcNAc(b1-3)Gal(b1-4)GlcNAc
# Method in brief: as §1
# [50] = biological target: Neu5Ac(a2-8)Neu5Ac(a2-8)Neu5Ac(a2-8)Neu5Ac(a2-3)[GalNAc(b1-4)]Gal(b1-4)Glc
# Method in brief: as §1
# [51] = biological target: Neu5Gc(a2-3)Gal(b1-4)GlcNAc
# Method in brief: as §1
binder,measurement,setting,value
B1,glycan array binding signal (z-score),[1],6.22
same,glycan array binding signal (z-score),[2],-0.176
same,glycan array binding signal (z-score),[3],-0.295
same,glycan array binding signal (z-score),[4],0.12
same,glycan array binding signal (z-score),[5],-0.282
same,glycan array binding signal (z-score),[6],-0.276
same,glycan array binding signal (z-score),[7],-0.239
same,glycan array binding signal (z-score),[8],-0.102
same,glycan array binding signal (z-score),[9],-0.038
same,glycan array binding signal (z-score),[10],-0.328
same,glycan array binding signal (z-score),[11],-0.263
same,glycan array binding signal (z-score),[12],6.21
same,glycan array binding signal (z-score),[13],-0.239
same,glycan array binding signal (z-score),[14],-0.077
same,glycan array binding signal (z-score),[15],-0.138
same,glycan array binding signal (z-score),[16],1.94
same,glycan array binding signal (z-score),[17],-0.144
same,glycan array binding signal (z-score),[18],-0.077
same,glycan array binding signal (z-score),[19],-0.104
same,glycan array binding signal (z-score),[20],-0.221
same,glycan array binding signal (z-score),[21],1.59
same,glycan array binding signal (z-score),[22],-0.166
B2,glycan array binding signal (z-score),[1],-0.382
same,glycan array binding signal (z-score),[23],0.544
same,glycan array binding signal (z-score),[6],-0.348
same,glycan array binding signal (z-score),[24],-0.428
same,glycan array binding signal (z-score),[25],-0.272
same,glycan array binding signal (z-score),[26],4.98
same,glycan array binding signal (z-score),[27],4.51
same,glycan array binding signal (z-score),[28],4.96
same,glycan array binding signal (z-score),[29],5.35
same,glycan array binding signal (z-score),[30],0.345
same,glycan array binding signal (z-score),[13],-0.066
same,glycan array binding signal (z-score),[31],-0.353
same,glycan array binding signal (z-score),[32],-0.374
same,glycan array binding signal (z-score),[15],-0.221
same,glycan array binding signal (z-score),[33],-0.305
same,glycan array binding signal (z-score),[34],-0.392
same,glycan array binding signal (z-score),[19],-0.416
same,glycan array binding signal (z-score),[35],-0.394
same,glycan array binding signal (z-score),[36],0.057
same,glycan array binding signal (z-score),[37],-0.371
B3,glycan array binding signal (z-score),[1],-0.164
same,glycan array binding signal (z-score),[38],-0.22
same,glycan array binding signal (z-score),[39],-0.196
same,glycan array binding signal (z-score),[40],-0.209
same,glycan array binding signal (z-score),[41],-0.183
same,glycan array binding signal (z-score),[42],2.63
same,glycan array binding signal (z-score),[31],-0.271
same,glycan array binding signal (z-score),[43],-0.22
same,glycan array binding signal (z-score),[44],7.67
same,glycan array binding signal (z-score),[45],9.06
same,glycan array binding signal (z-score),[46],-0.116
same,glycan array binding signal (z-score),[47],-0.233
same,glycan array binding signal (z-score),[48],-0.269
same,glycan array binding signal (z-score),[49],-0.127
same,glycan array binding signal (z-score),[50],1.51
same,glycan array binding signal (z-score),[51],0.093
